According to PubChem BioAssay (NCI):
Compounds without any hit were thinned out: in the full panel of roughly 83,000, 20% have a hit.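 Cells were grown in 96-well plates and exposed to the test compound at a single concentration for 48 hours; results are reported as percent growth, with values below 10 considered active.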 Activity calls are given as the source filed them.

System: NCI-H23 lung
Assay: NCI-60 one-dose screen, 48 h (100 = growth as untreated, 0 = no growth, -100 = all killed)
Conditions: 10 µM unless noted

SMILES	growth
CCCCCc1ccc(S(=O)(=O)Nc2cc(-c3csc(NC(=O)CN4CCN(CCO)CC4)n3)ccc2OC)cc1	71.3% (inactive)
N/C(=N\C(N)=N\c1nc2ccccc2s1)c1ccc(C(F)(F)F)cc1	39% (inactive)
CCn1c(SCC(=O)Nc2cccc(C(=O)/C=C/c3ccc(Br)cc3)c2)nc2ccccc2c1=O	82.9% (inactive)
O=S(=O)(NCCCNc1nccc(-c2[nH]c(-c3ccccc3)nc2-c2ccc(Cl)c(O)c2)n1)c1ccc(Br)cc1	46.1% (inactive)
CS(=O)(=O)Nc1cc(-c2ccc3ncc(C#N)c(N[C@H](CO)c4ccccc4)c3c2)cnc1Cl	45.2% (inactive)
Cn1ccnc1C(=O)/C=C/c1ccc(CNC(=O)c2ccc(Cl)cc2)cc1	-7.45% (active)
O=C(Cn1cc(-c2ccccc2)nn1)Nc1nc(-c2ccc(Cl)cc2)cs1	97.7% (inactive)
Nc1cc(F)ccc1NC(=O)c1ccc(NC(=O)C/C=C/c2cccnc2)cc1	62.5% (inactive)
CCOC(=O)C1=NNC(c2ccc(Cl)cc2)C1C(=O)N1C(=S)NC(=O)C1CC(C)C (centres undefined)	99.3% (inactive)
COc1ccc(S(=O)(=O)NCCCNc2nccc(-c3[nH]c(-c4ccccc4)nc3-c3ccc(Cl)c(O)c3)n2)cc1	83.4% (inactive)
N=c1c2cc(-c3ccccc3)oc2ncn1/N=C/c1ccc(Br)cc1	102% (inactive)
CS(=O)(=O)Nc1cc(-c2ccc3ncc(C#N)c(Nc4cccc(Cl)c4F)c3c2)cnc1Cl	8.28% (active)
C=CCn1c(SCC(=O)Nc2ccc(C(=O)/C=C/c3ccc(Cl)cc3)cc2)nnc1-c1c[nH]c2ccccc12	77.8% (inactive)
Cc1ccc(NC(=O)c2ccc(CN3CCN(C)CC3)cc2)cc1Oc1ccc(-c2[nH]nc3ncnc(N)c23)cc1	99.6% (inactive)
c1ccc(C(c2nc3ncncc3[nH]2)N2CSc3nc4ccccc4n3C2)cc1 (centres undefined)	107% (inactive)
COc1ccc(Cn2cc3c(c2-c2cc(OC)c(OC)c(OC)c2)CCc2c(CN4CCCC4)noc2-3)cc1	7.29% (active)
CC1=CC(=O)C2=C(C)CC(OC(=O)CCc3ccccc3)[C@@H]3[C@H](OC(=O)[C@@H]3C)[C@@H]12 (some centres undefined)	95.4% (inactive)

SMILES	growth
CCCCCc1ccc(S(=O)(=O)Nc2cccc(-c3csc(NC(=O)CN4CCN(CCO)CC4)n3)c2)cc1	84.7% (inactive)
O=C(Nc1ccc(F)c(F)c1)c1cc(-c2ccc(F)cc2F)ccc1O	-9.76% (active)
COc1c(N2CC3CCCNC3C2)c(F)cc2c(=O)c(C(=O)N/N=C/c3ccc(N(C)C)cc3)cn(C3CC3)c12 (centres undefined)	69.1% (inactive)
CC(=O)C1=C(C)NC(NN)=NC1c1cccc(Cl)c1 (centres undefined)	99.9% (inactive)
C=CCn1c(SCC(=O)Nc2ccc(C(=O)/C=C/c3ccc(Br)cc3)cc2)nnc1-c1c[nH]c2ccccc12	90% (inactive)
COc1cc(Cn2cc3c(c2)-c2onc(CN4CCCC4)c2CC3)cc(OC)c1OC	86% (inactive)
O=C1Nc2ccccc2/C1=C/c1ccc(CO)n1-c1ccc(Cl)cc1	67% (inactive)
O=C(CSc1nc2ccccc2c(=O)n1-c1ccc(Cl)cc1)N/N=C/c1ccc(N2CCCCC2)cc1	65.9% (inactive)
Cc1ccc(-n2c(/C=C3\C(=O)Nc4ccccc43)ccc2CO)cc1	80.6% (inactive)
NC(=O)c1c(NC(=O)c2ccc(F)cc2F)sc2c1CCC(=O)C2	18.5% (inactive)
CCC(CC)N1C(=O)/C(=c2\sc3n(c2=O)NC2C(N=3)N(CC)C(=O)N2CC)c2ccccc21 (centres undefined)	44.1% (inactive)
Clc1cccc(/C=N/Nc2nc(N/N=C/c3cccc(Cl)c3Cl)nc(N3CCCCC3)n2)c1Cl	99.7% (inactive)
CCn1c2ccccc2c2cc(-n3nncc3-c3ccccc3)ccc21	7.25% (active)
Cc1c(Cl)cccc1S(=O)(=O)Nc1ccc2c(c1)C(=O)N(C1CCC(=O)NC1=O)C2=O (centres undefined)	102% (inactive)
COc1ccc(NC(=O)CSc2nnc(-c3ccc4nc(-c5ccccc5)[nH]c4c3)o2)cc1	96.3% (inactive)
CCOP(=O)(OCC)OC[C@]12CCC(C)(C)C=C1[C@H]1CC[C@@H]3[C@@]4(C)CC[C@H](OP(=O)(OCC)OCC)C(C)(C)[C@@H]4CC[C@@]3(C)[C@]1(C)CC2	-38.4% (active)
CCOC(=O)C(=O)CC(=O)N1C(=S)NC(=O)C1CC(C)C (centres undefined)	88.3% (inactive)
